Among the data in the OligoGym collection are sensor-assay potency score (higher = more potent) values, retold here.
Also: reference of the scale not given here.

For one assay, the target named is SLC50A1. Kind of assay: pooled miR-30 sensor sort-seq; sequence = guide strand. As to conditions: shRNA.
Turning to TTAGTTTGAATCACCTTAGCCA, the sensor-assay potency score (higher = more potent) came to 0.6.

As to TTATCCTCAAAGTCATCTCTTG, the sensor-assay potency score (higher = more potent) was -0.683.

Take TTCCTGTCTTGCTCCTGGGGGT: the sensor-assay potency score (higher = more potent) was -0.7.

Consider TAGTTTGAATCACCTTAGCCAA, for which the sensor-assay potency score (higher = more potent) was -1.16.

Take TCTGACGTTGTCCACACTCCGG: the sensor-assay potency score (higher = more potent) was -1.36.

TATAGGGATCTCTGAGTCGAAA: the sensor-assay potency score (higher = more potent) was -1.32.

Sequence TCGCATGTGCCTGAGGTCCGAG came in with a sensor-assay potency score (higher = more potent) of -1.22.

TTGATTTAGTTTGAATCACCTT registered a sensor-assay potency score (higher = more potent) of -0.06.

In turn, ATATAGGGATCTCTGAGTCGAA had a sensor-assay potency score (higher = more potent) of -0.899.

Sequence TGATTTAGTTTGAATCACCTTA showed a sensor-assay potency score (higher = more potent) of 0.457.

As for TCTGAGTCGAAACCCATAGAGG, the sensor-assay potency score (higher = more potent) is -1.58.

The target in another assay is SLC5A9. The description is as above. The following applies: shRNA.
The sequence TTAACAAGTCATGTCTCTCCAA had a sensor-assay potency score (higher = more potent) of -0.0979.

TTAGAGAGTAGGAAGAGGCAGA displayed a sensor-assay potency score (higher = more potent) of 0.115.

As for TAGGCGTGCAGACCAACTCTGG, the sensor-assay potency score (higher = more potent) is -1.48.

Turning to TTCTTTGGCAGACATCAGGGTC, the sensor-assay potency score (higher = more potent) was -0.689.

The sequence TGTTGGAACATCCCACTCGGGC displayed a sensor-assay potency score (higher = more potent) of -1.24.

TTGTCTAAGAGCTTTCTGCCCA yielded a sensor-assay potency score (higher = more potent) of -0.317.

With TAACAAGTCATGTCTCTCCAAC, the sensor-assay potency score (higher = more potent) is -0.907.

Turning to TTGTTTAATCTGTCTACACTGA, the sensor-assay potency score (higher = more potent) is -0.279.

Sequence AGGAACACCACAAACACTCTGC displayed a sensor-assay potency score (higher = more potent) of -0.94.

With TGGTCTGTGCACCAACACCAGG, the sensor-assay potency score (higher = more potent) is -1.88.

As for TTCTACTCTCAAGACACACATT, the sensor-assay potency score (higher = more potent) was -0.868.

On to TAGTCCATTGTCTAAGAGCTTT, for which the sensor-assay potency score (higher = more potent) is -1.07.

A further assay addresses SLC6A11. The description is as above. As to conditions: shRNA.
As for TTATCATAGAACCGGTTGCTTC, the sensor-assay potency score (higher = more potent) is -1.38.

Consider TAGGAGAAAAAGATCTGCGTTC, for which the sensor-assay potency score (higher = more potent) was -0.00212.

TTCTGCAGAGACACATGGCTGT registered a sensor-assay potency score (higher = more potent) of 0.541.

The sequence TTCAATGTTATCATAGAACCGG gave a sensor-assay potency score (higher = more potent) of -0.488.

The sequence TAGGAGATAACAGACAAGGCTA yielded a sensor-assay potency score (higher = more potent) of 0.294.

TCAATGTTATCATAGAACCGGT gave a sensor-assay potency score (higher = more potent) of -0.663.

ATAATTGTTATAACTTCCCAGA registered a sensor-assay potency score (higher = more potent) of -0.808.

TTCACTTGTGAACTGCCCCAGA yielded a sensor-assay potency score (higher = more potent) of -0.108.

For the sequence TCATTAACTGTCACCATCCGTG, the sensor-assay potency score (higher = more potent) was -0.565.

With TAGAACTTGATGCCCTCTGAGG, the sensor-assay potency score (higher = more potent) was -1.22.

For the sequence TACAAGTAGAACTTGATGCCCT, the sensor-assay potency score (higher = more potent) was found to be 0.00476.

With TTAACTGTCACCATCCGTGGGC, the sensor-assay potency score (higher = more potent) came out at 0.397.

The target of the next assay is SLC6A17. The description is as above. As to conditions: shRNA.
TATAGTAGAGTGTCTCTCCTGG came in with a sensor-assay potency score (higher = more potent) of 0.772.

Regarding TACTGCAGCTTACTGTTCCAGG, the sensor-assay potency score (higher = more potent) is -0.506.

TTGTCCTGCTTATTGTAGCTGG: the sensor-assay potency score (higher = more potent) was -0.728.

ATATATAGTGCCACACACCGAT displayed a sensor-assay potency score (higher = more potent) of 0.0995.

In the case of TTCTCGACCACACACTTCTCAT, the sensor-assay potency score (higher = more potent) is -1.03.
